Measurements published in PubChem BioAssay AID1307 (SRMLSC, 2008).
The campaign covered roughly 1,200 compounds. Fewer than 10 were called active.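 How the source made its calls: active means inhibition reaching a set limit at one or more tested concentrations; inactive means inhibition under that limit at every dose.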 These entries were drawn from the full list. Measured potencies and affinities stand elsewhere.

Test: yeast RAM network inhibitors, dose response, S. cerevisiae (AID 1307);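 further: 0% = DMSO vehicle wells and 100% = 10 µM 1-NA-PP1 control; higher inhibition means more yeast growth since RAM block rescues cells from 5-FOA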
Details: S. cerevisiae RAM network URA3 reporter, 5-FOA growth OD615, hits give high values, yeast express analog-sensitive mutant Cbk1 kinase; at 100 µM unless noted

Max inhibition, inactive:
Cc1ccc(-n2c(O)c(/C=N/c3ncn[nH]3)c3ccccc3c2=O)cc1 10.6%, COc1ccc(/C=C(\C#N)C(=O)NCCc2ccccc2)cc1OCc1ccccc1 4.42% [at 1.563 µM], CCOC(=O)C1=C(c2ccccc2)N=c2s/c(=C\c3cc(OC)c(OC)c(OC)c3)c(=O)n2C1c1cccs1 (stereo not given) 14.2%, O=C(COC(=O)c1cc(Cl)ccc1[N+](=O)[O-])NCc1ccc(Cl)cc1Cl 4.62% [at 1.563 µM], C=CCSc1nnc(CCCCCN2C(=O)c3cccc4cccc(c34)C2=O)o1 6.81%, Cc1ccc(/C=C/c2ccc(=O)n(Cc3ccccc3Cl)n2)cc1 3.92% [at 3.125 µM], O=C(/C=C/c1cccc(C(F)(F)F)c1)Nc1cccc(C(F)(F)F)c1 2.77% [at 12.5 µM], COc1ccc(C(=O)/C=C/c2ccc(OC)c(COc3ccccc3F)c2)cc1 3.26% [at 12.5 µM], S=C(NCCC(c1ccccc1)c1ccccc1)Nc1ccccc1Cl 2.81%, Cc1ccc(NC(=O)Cc2ccc(Cl)c(Cl)c2)cc1S(=O)(=O)N(C)C 1.65%, CCN(CC)S(=O)(=O)c1cccc(C(=O)OCC(=O)c2ccc3c(c2)OCCO3)c1 3.81% [at 6.25 µM], CC(C)Cn1c(N)c(-c2nc(C(C)C)c(C(=O)c3ccccc3F)s2)c(=O)n(C)c1=O 7.65%, COc1cccc(CN(Cc2ccccc2F)S(=O)(=O)c2ccc(S(=O)(=O)NCc3ccccc3)cc2)c1 4.33%, COc1cccc(CN(Cc2ccco2)C(c2ccc(F)cc2)c2nnnn2C(C)(C)C)c1 (stereo not given) 5.18%, O=C(COC(=O)c1ccc(CSc2ccc(Cl)cc2)cc1)Nc1ccccc1 4.59%, CCOC(=O)c1c(-c2ccc(OC)cc2)csc1NC(=O)CSc1ccccc1 5.06%, C=C(C)CNC(=S)Nc1nc2c(cc1C(=O)OCC)CCCC2 2.44% [at 25 µM], COC(=O)c1cc(=O)n(CCc2ccccc2)c(=Nc2ccc(F)cc2)s1 4.08% [at 50 µM], O=C(O)CSc1nc(-c2ccc(Cl)cc2)nc2c1oc1ccccc12 6.31% [at 50 µM], COc1ccc(OC)c(NC(=O)C(Sc2ccccc2)c2ccccc2)c1 (stereo not given) 4.44% [at 50 µM], O=C(Nc1ccccc1-c1nnc(SCc2ccccc2Cl)o1)c1ccccc1 2.67% [at 50 µM], Cc1ccccc1N1C(=O)CC1(C#N)c1ccc(OCc2ccccc2)cc1 (stereo not given) 3.12% [at 50 µM], O=C(CC12CC3CC(CC(C3)C1)C2)NC(=S)NCc1ccco1 5.22% [at 50 µM], Cc1ccc(Cl)cc1N1CCN(S(=O)(=O)c2ccc3[nH]c(=O)c(=O)[nH]c3c2)CC1 4.39%, O=C(CCCSc1nc2ccccc2[nH]1)Nc1nnc(-c2ccccc2)o1 1.46% [at 1.563 µM], Cc1cc(NC(=O)COC(=O)C(Nc2ccc(C(F)(F)F)cc2Cl)C(C)C)no1 (stereo not given) 3.28% [at 12.5 µM], Cc1ccccc1NC(=O)CCCSc1nc2ccccc2s1 1.4% [at 25 µM], O=C(OC(C(=O)Nc1cccc(C(F)(F)F)c1)c1ccccc1)C1CCCCC1 (stereo not given) 3.65% [at 50 µM], C=CCOc1c(Br)cc(CNc2ccc(NC(=O)C(C)C)c(OC)c2)cc1OCC 2.15% [at 3.125 µM], COc1ccccc1-n1c(COc2ccccc2-c2ccccc2)nnc1SCC(=O)c1c(N)n(C)c(=O)n(C)c1=O 11.9%, COc1ccc(Br)cc1C(=O)Nc1ccccc1-c1ccccc1 6.2% [at 50 µM], CCCC[C@@H]1C[C@H]1[C@@H](NC(=O)c1ccccc1)c1ccccc1C(F)(F)F 3.06%, CCOc1ccccc1NC(=O)C(OC(=O)c1cc(C)oc1C)c1ccccc1 (stereo not given) 4.82%, Cc1ccccc1Oc1ccc(-c2nc(N)nc(N)n2)cc1 3.9%, O=S(=O)(c1ccccc1F)N(Cc1ccco1)Cc1nnc(-c2ccccc2Br)o1 2.49% [at 1.563 µM], Cc1ccc(C)c(N2CCN(C(=O)c3ccc(Cn4c(=S)[nH]c5ccc(N6CCOCC6)cc5c4=O)cc3)CC2)c1 5.67%, CCOC(=O)C(C)Sc1nc2c(c(-c3cccs3)c1C#N)CCC2 (stereo not given) 3.89% [at 50 µM], Cc1ccc(OCc2nnc(SCC(=O)Nc3ccc4c(c3)OCCO4)n2Cc2ccco2)cc1 0.12% [at 0.782 µM], COC(=O)c1ccc(CSc2nc(-c3ccco3)cc(C(F)(F)F)n2)o1 5.27%, CCCCOc1nc2ccccc2nc1C(C#N)C(=O)NC1CCCCC1 (stereo not given) 4.45%, COc1ccc(-c2ccc(-c3noc(C4CCCCC4)n3)c(OC)n2)cc1 3.89% [at 50 µM], O=C(CSc1nc2ccccc2s1)CSc1nc2ccccc2s1 5.31%, O=C(Nc1ccccc1Cl)c1cccc(COc2cc(Cl)ccc2Cl)c1 2.59%, COc1ccc(Cc2nc(-c3ccc(-n4cccc4)cc3)no2)cc1OC 5.67%, CCCCOc1cccc(C(=O)NC(=S)Nc2cccc(C(F)(F)F)c2)c1 4.25%
